Laboratory results: PubChem BioAssay (NCI)
Values joined by “and” are separate entries in the source; they are usually repeats but may differ in a detail not shown here. Identical values can stand only once. The panel holds about 83,000 compounds, 20% with a hit somewhere; the sample as a whole holds those more often.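 Interpretation: 100, growth as untreated; towards 0, rising growth inhibition; 0, no net growth; 0 to -100, cell death. Compounds scoring below 10 were considered active.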 A number with no mark means an inactive call. Active and inactive are the calls of the source.

system: HL-60(TB) leukemia; assay: NCI-60 one-dose screen, 48 h (100 = growth as untreated, 0 = no growth, -100 = all killed); settings: 10 µM unless noted

Structure (SMILES) | growth
CCCCCCCOc1ccc(S(=O)(=O)Nc2ccc(C)c(F)c2C(=O)O)cc1 | 89.8%
Cc1ccc(C2CC(c3ccc(NC(=S)Nc4ccccc4)cc3)=NN2c2ccc(S(N)(=O)=O)cc2)cc1 (stereo not given) | 8.89% (active)
O=C1Nc2cc(-c3ccc(NC(=O)c4cccc([N+](=O)[O-])c4)cc3)ccc2/C1=C/c1ccc[nH]1 | 106%
CCOC(=O)C1NN(c2ccc(S(N)(=O)=O)cc2)c2nc3nc(-c4cccs4)cc(-c4cccs4)c3c(=O)n21 (stereo not given) | 96.2%
O=C(Nc1ccc(-c2ccc3c(c2)NC(=O)/C3=C\c2ccc[nH]2)cc1)Nc1cccc(Cl)c1 | 10.6%
COc1ccc([C@H](C)Nc2nc(Cl)nc3ccccc23)cc1 | 7.64% (active)
CC1=C(c2cc(-c3ccc(Cl)cc3)c(C#N)c(N)n2)C(c2ccccc2)NC(=S)N1 (stereo not given) | 5.3% (active)
Cc1ccc([C@H]2C(C(=O)c3ccc(Cl)cc3)C3(N[C@@H]2c2ccccc2)C(=O)Nc2ccc(Cl)cc23)cc1 (stereo not given in full) | 34.1%
O=C1c2cccc3c(N4CCN(Cc5ccccc5)CC4)ccc(c23)C(=O)N1c1cccc(-c2nn(-c3ccccc3)cc2-c2nc3ccccc3s2)c1 | 105%
O=C(CN1CCN(c2ncnc3c2cnn3-c2ccccc2)CC1)Nc1ccc(Br)cc1 | 64.3%
Cc1ccc(C2CC(c3ccc(NC(=O)Nc4ccccc4)cc3)=NN2c2ccc(S(N)(=O)=O)cc2)cc1 (stereo not given) | -42.5% (active)
C#CCCCNCCNc1ccnc2cc(Cl)ccc12 | 46.8%
COc1ccc(N=Nc2c(N)nn3c(N)c(C#N)c(-c4ccc(F)cc4)nc23)cc1 | 74%
O=C(Cn1c2c(sc1=O)[C@H]1[C@@H](O)[C@@H](O)[C@H](O)[C@@H]1CS2)N1CCOCC1 | 109%
CCOC(=O)/C(F)=C/C1CC1CCc1ccc(OCC)cc1 (stereo not given) | 101%
O=c1[nH]c2ccccc2cc1COc1ccc(Nc2nccc(-c3ccc(Cl)cc3)n2)cc1 | 95%
CCOC(=O)C1=C(N)N(c2ccccc2)C2=C(C(=O)CC(C)(C)C2)C1c1ccc(N2CCOCC2)cc1 (stereo not given) | 101%
CC(=O)c1cccc(NC(=O)CCC(=O)NS(=O)(=O)c2ccc(C)cc2)c1 | 107%
CCc1ccc(SC2c3cc(OC)ccc3Oc3nc(N)c(C#N)c(N)c32)cc1 (stereo not given) | -77.8% (active)
O=C(c1ccccc1)c1ccc2nc(-c3ccccc3Br)[nH]c2c1 | -52.4% (active)

Structure (SMILES) | growth
Cc1cc(=O)oc2cc(OCCOc3ccc(/C=C/C(=O)Nc4ccccc4N)cc3)ccc12 | 0.0457% (active)
CCCSc1nc(NCCc2c[nH]c3ccccc23)c(C#N)c(-c2ccc(OC)cc2)n1 | 40.7%
S=C(NCCc1ccccc1)Nc1ccc(OCc2nc3ccccc3[nH]2)cc1 | 100%
COc1ccc2c(c1)C(Sc1ccc(F)cc1)c1c(nc(N)c(C#N)c1N)O2 (stereo not given) | 84.9%
O=S(=O)(Nc1cccc(-n2cnc3cc(-c4ccc(O)cc4)ccc32)c1)C1CC1 | -19.9% (active)
COc1cc2oc(-c3cccc(NC(=O)[C@H](Cc4ccccc4)NC(=O)OC(C)(C)C)c3)cc(=O)c2c(OC)c1OC | 22.9%
Cc1ccc(/C(CSc2nnc(-c3c[nH]c4ccccc34)n2-c2ccccc2)=N/O)cc1 | -13.8% (active)
CCC(=O)c1cc(C(=O)OC)c2ccc3c4ccccc4ccc3n12 | 103%
CN(C)c1nc(NCCNS(=O)(=O)c2ccc(C(=O)/C=C/c3ccc(Cl)cc3)cc2)nc(Nc2ccc(F)cc2)n1 | -42.7% (active)
COc1ccc(Cc2nn(CC(=O)N/N=C/c3ccc(F)cc3)c(=O)c3c(C)noc23)cc1 | 78.2%
CCCCNC(=S)Nc1ccc(OCc2nc3ccccc3[nH]2)cc1 | 31.7%
COc1ccc2nc(NC(=O)c3ccc(N(C)C)cc3)sc2c1 | 51.5%
CCn1c(SCC(=O)Nc2ccc(-c3nc4ccccc4[nH]3)cc2)nc2ccccc2c1=O | 0.454% (active)
Cc1ccc2c(c1)C(=O)/C(=C/c1c[nH]c3ccccc13)S2 | 14.9%
O=c1onc(-c2cc3ccccc3nc2Cl)n1-c1cccc2ccccc12 | 33.5%
CCCn1c(=O)c2[nH]c(-c3ccc(OCc4nc5ccc(F)cc5[nH]4)cc3)nc2n(CCC)c1=O | 38.2%
COc1cc2c(c(OC)c1OC)C(=O)CC(c1cccc(NC(=O)c3cccc([N+](=O)[O-])c3)c1)O2 (stereo not given) | 26.1%
COc1ccc(C=CC(=O)c2ccc(-n3c(C)nc4c(cnn4-c4ccccc4)c3=O)cc2)cc1 | 44.7%
COc1ccc(-c2cc(C(=O)NCc3ccccc3)nn2-c2ccc(S(C)(=O)=O)cc2)cc1OC | 97%
NC1(c2ccc(-c3ccc4ncnc(NCc5ccccc5)c4c3)cn2)COC1 | 113% and 106%
